Compounds with a hit are over-represented: about 3.6% of the library has one in this group of screens.
Mtb hypoxia inh = Mtb hypoxia fluorescent reporter inhibition. M. tuberculosis hypoxia-regulated fluorescent reporter, fluorescence. fluorescence inhibition, % (concentration not given with the values). hit rate 0.1% among 300,000. AID 1159583; in the data active means fluorescence inhibition mostly above about 23%, no sharp cut-off; inactive means mostly below about 17%
Mtb FBA inh = inhibits M. tuberculosis FBA enzyme; inhibition, % at 1 µM; hit rate 2.3% among 360,000; P9WQA3; purified M. tuberculosis FBA, fluorescence read-out;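 further: 0% = vehicle and 100% = reference inhibitor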
Target sequence (P9WQA3 whole entry, looked up): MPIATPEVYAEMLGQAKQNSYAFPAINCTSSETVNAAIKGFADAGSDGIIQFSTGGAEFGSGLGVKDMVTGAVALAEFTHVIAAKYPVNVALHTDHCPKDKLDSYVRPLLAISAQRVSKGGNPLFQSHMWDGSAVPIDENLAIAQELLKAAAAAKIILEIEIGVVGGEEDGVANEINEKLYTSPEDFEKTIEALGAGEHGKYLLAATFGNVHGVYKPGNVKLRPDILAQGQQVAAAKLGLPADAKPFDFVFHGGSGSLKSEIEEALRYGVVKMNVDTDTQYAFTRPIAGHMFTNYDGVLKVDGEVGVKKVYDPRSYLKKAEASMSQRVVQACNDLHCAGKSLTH
DUSP3 inh = inhibitors of human VHR1 phosphatase (DUSP3); recombinant VHR phosphatase, pNPP absorbance; inhibition, % at 13.3 µM; hit rate 0.52% among 290,000; in the data active means inhibition above about 50%
Target sequence (P51452 whole entry, looked up): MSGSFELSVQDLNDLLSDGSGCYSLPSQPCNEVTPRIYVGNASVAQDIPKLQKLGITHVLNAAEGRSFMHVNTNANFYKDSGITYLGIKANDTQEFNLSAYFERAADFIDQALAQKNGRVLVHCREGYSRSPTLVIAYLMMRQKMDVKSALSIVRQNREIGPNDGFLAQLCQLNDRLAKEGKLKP
GDH-TPI counter-1 = inhibits GDH-TPI coupling enzymes, artifact for Mtb FBA screen. AID 588335. GDH-TPI coupled enzyme counterscreen, NADH absorbance. inhibition, % at 4.8 µM. hit rate 1.2% among 360,000; in the data active means inhibition above about 30%;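 further: 0% = DMSO wells and 100% = wells lacking the enzyme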
Mtb betalactam = beta-lactam sensitization of Mtb H37Rv. M. tuberculosis H37Rv growth with meropenem, percent inhibition. inhibition, % at 25 µM. hit rate 0.27% among 330,000. AID 434955; call rule not given here;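 further: growth measured after seven days incubation then overnight dye step; 0% = bacteria only wells and 100% = bacteria with antibiotic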
Mtb FBA confirm = Mtb FBA inhibition, confirmed. purified M. tuberculosis FBA, fluorescence read-out. hit rate 78% among 5,600. inhibition, % at 1 µM. AID 651616. shares compounds with Mtb FBA inh;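 further: 0% = vehicle wells and 100% = reference inhibitor wells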
GDH-TPI counter-2 = GDH-TPI inhibition counter-screen for FBA inhibitors. shares compounds with Mtb FBA inh. GDH-TPI coupled enzyme counterscreen, fluorescence. inhibition, % at 1 µM. hit rate 81% among 5,600. AID 652141; in the data active means inhibition above about 10%
GDH-TPI DR = inhibits GDH-TPI coupling enzymes in dose response; shares compounds with Mtb FBA inh; GDH-TPI coupled enzyme assay, fluorescence, artifact counterscreen; IC50, µM; hit rate 79% among 170; call rule not given here
Starred values were filed as active, the others as inactive; ? = inconclusive; · = not tested or not shown; + = active, no number. Unless noted, no stated cut-off is given here; in the data, active means inhibition above about 27%; inactive means the rest.

SMILES | Mtb hypoxia inh | Mtb FBA inh | DUSP3 inh | GDH-TPI counter-1 | Mtb betalactam | Mtb FBA confirm | GDH-TPI counter-2 | others
CCOC(=O)c1cc(C(C)=NOC(=O)c2ccc(Cl)cc2)on1 | 1 | · | · | · | · | · | ·
CCCCn1c(NC(=O)c2ccc(Br)o2)c(S(=O)(=O)c2ccccc2)c2nc3ccccc3nc21 | -2 | 59* | -2 | 21 | -7 | 6 | -4
COC(=O)c1ccc(C(=O)OC)c(NC(=S)N2CCC(C)CC2)c1 | 8 | 23 | 32 | 8 | 3 | · | ·
O=C(NCCCN1CCOCC1)c1ccc2c(c1)N(Cc1ccc(F)cc1)CCS2 | -5 | 94* | 17 | 11 | -16 | 178* | 134*
CCCn1c(=N)c(C#N)cc2c(=O)n3cccc(C)c3nc21 | -9 | · | 30 | · | 0 | · | ·
CC(C)c1oc(=O)cc2c1C(O)C1OC(=O)[C@@]3(C)CCC(O)[C@@]2(C)C13 (stereo partly specified) | 4 | · | · | · | · | · | ·
O=C(Nc1ccc(C(=O)O)cc1)C(=Cc1ccc2c(c1)OCO2)NC(=O)c1cccc(Br)c1 | -2 | · | · | · | · | · | ·
O=C(NN=Cc1ccccc1O)c1cccc(C(F)(F)F)c1 | 9 | · | · | · | · | · | ·
CC1CN(C(C)CO)C(=O)c2cccc(NC(=O)C3CCCCC3)c2OC1CN(C)S(=O)(=O)c1cccs1 (stereo unspecified) | 15 | · | · | · | · | · | ·
C=CCn1c(SCC(=O)NC2CCCCC2)nnc1-c1sc(N)nc1C | · | 30* | -15 | 10 | -9 | 114* | 96*
CCOC(=O)N1CCC2(CC1)CC(=O)c1c(ccc3oc(C(=O)O)c(C)c13)O2 | 9 | 82* | -1 | 27 | -9 | 33* | 30*
COC(=O)C1=C(c2ccc(F)cc2OCc2ccccc2)CC2CCC1N2C(=O)NCCOc1ccc(OC)cc1 (stereo unspecified) | 8 | · | · | · | · | · | ·
O=C1Nc2ccc(S(=O)(=O)NCCCO)c3cccc1c23 | -8 | 52* | 9 | 28 | -5 | 94* | 61*
COc1cccc2[nH]c(C(=O)NC(C)c3ccccc3)cc12 (stereo unspecified) | 13 | 50* | 6 | -6 | 2 | 156* | 117*
Cn1cc(Cl)c(C(=O)NNC(=S)NCc2ccco2)n1 | -8 | 0 | 19 | -6 | -3 | · | ·
COc1ccc(CNCc2ccc(OC)c3ccccc23)cc1 | 3 | 57* | 5 | -2 | 6 | 11 | -5 | GDH-TPI DR=>10
O=C(NCC1CC1)C1CC1C(NP(=O)(c1ccccc1)c1ccccc1)c1ccccc1 (stereo unspecified) | 14 | · | · | · | · | · | ·
CC1(C)Cc2nc3sc4c(N(CCO)CCO)nnnc4c3cc2CO1 | 19 | 36* | -2 | 1 | -8 | + | 188*
O=C(c1cccc(Br)c1)N1CCCc2ccccc21 | · | 0 | 1 | -8 | -7 | · | ·
NC(Cc1cccc2ccccc12)=NOC(=O)c1ccc2c(c1)OCO2 | 4 | · | · | · | · | · | ·
Cc1c(C(=O)OCC(=O)N2CC(C)OC(C)C2)oc2ccc(Br)cc12 (stereo unspecified) | 6 | -3 | 10 | 11 | -2 | · | ·
CC(=O)NCCNC(=O)C1Cc2c(-c3ccc4c(c3)OCO4)ccnc2O1 (stereo unspecified) | · | 65* | · | -9 | · | 19 | -3 | GDH-TPI DR=2.9*
COc1cccc(Cn2c3ccc(NC(=O)Cc4ccccc4C)cc3c(=O)n2C)c1 | · | 89* | · | 3 | · | + | +
CCCCn1nc2cc(C(=O)NCC3CC3)ccc2c1OCC | 8 | 88* | 30 | 7 | 1 | 144* | 116*
N#CCc1ccc(Oc2ncc(C(F)(F)F)cc2Cl)cc1 | 7 | 44* | 20 | 0 | 5 | 123* | 102*
SMILES | Mtb hypoxia inh | Mtb FBA inh | DUSP3 inh | GDH-TPI counter-1 | Mtb betalactam | Mtb FBA confirm | GDH-TPI counter-2 | others
Cc1nnc(NC(=O)c2sc3nc(-c4cccs4)cc(C(F)(F)F)c3c2N)s1 | · | 33* | 37 | 43* | ? | 5 | 2
Cc1nc2oc(C(=O)c3ccccc3)c(N)c2c2c1COC(C)(C)C2 | -11 | 6 | 4 | 17 | -8 | · | ·
COc1cccc(CNC(=S)Nc2ccc3c(c2)c(=O)n(C)n3C)c1 | · | 26 | · | 15 | · | · | ·
Nc1c(C(=O)NCC2CCCO2)c2nc3ccccc3nc2n1-c1ccccc1 (stereo unspecified) | · | 108* | 28 | 8 | 15 | 87* | 73*
CCOC(=O)N1CCN(c2ccc(Cl)cc2)CC1 | 18 | 1 | -4 | 6 | -3 | · | ·
O=C([O-])c1ccc(-[n+]2c(-c3ccccc3)cc(-c3ccccc3)cc2-c2ccccc2)cc1 | -1 | 7 | · | 21 | 73 | · | ·
COc1ccc2c(c1)OCC1C2N2C(=O)C(C)NC(=O)[C@@]2(C)C1c1ccccc1 (stereo partly specified) | 4 | · | · | · | · | · | ·
COc1ccc(C=NNC(=O)CC(=O)NN=Cc2ccc(OC)cc2)cc1 | -8 | · | · | · | · | · | ·
CCOc1ccc2oc(C(=O)OCC(=O)N3CC(C)OC(C)C3)c(C)c2c1 (stereo unspecified) | -3 | 46* | · | 5 | 3 | + | +
c1cc(-c2cn(CC3CCC(C4CCC(Cn5cc(-c6ccsc6)nn5)O4)O3)nn2)cs1 (stereo unspecified) | 2 | · | · | · | · | · | ·
CC1Oc2ccccc2N(CC(=O)NCCCN2CCOCC2)C1=O (stereo unspecified) | 3 | 0 | 24 | 0 | -4 | · | ·
COC(=O)C1=C(c2ccc(Cl)c(C(F)(F)F)c2)CC2CCC1N2C(=O)NCCOc1ccc(OC)cc1 (stereo unspecified) | 1 | · | · | · | · | · | ·
Cc1ccc(/C=C(/C#N)C(=O)NC(=O)Oc2ccccc2)cc1 | 11 | 2 | 12 | 28 | 5 | · | ·
Cc1ccc(-c2cc(C(=O)NCC3(N(C)C)CCCCC3)c3ccccc3n2)o1 | · | 29* | · | 26 | · | 23 | 16*
COc1ccc2ccc(=O)oc2c1CC(=O)C(C)C | · | 39* | · | 14 | -4 | 27 | 18*
CCCCCCCC(=O)OCC(=O)[C@@]1(O)CCC2C3CCC4=CC(=O)CC[C@]4(C)C3C(O)C[C@@]21C (stereo partly specified) | -1 | · | · | · | · | · | ·
CN(C)S(=O)(=O)c1ccc(S(=O)(=O)Nc2ccc3c(c2)oc2ccccc23)cc1 | 5 | -1 | -12 | 9 | 6 | · | ·
CCOC(=O)Nc1nnc(-c2ccc(OC)cc2)s1 | 5 | 52* | 28 | 8 | 4 | 158* | 121*
COc1ccc(-c2c3c(=O)n(C)c(=O)n(C)c3cn2-c2ccc(O)cc2)cc1 | 16 | 45* | 9 | 5 | -1 | + | 189*
Cc1cc(O)c(-c2cc(O)c(C)cc2O)cc1O | 16 | 37* | 40 | -6 | -8 | 104* | 82*
Clc1ccc(CNc2cnccn2)cc1 | 8 | 71* | -11 | 7 | -4 | 125* | 92*
COc1ccc(CCNC(=O)COC(=O)c2ccccc2NCCO)cc1OC | 8 | 91* | · | 5 | -4 | 128* | 78*
CCOC(=O)CCc1c(C)nc2cc(-c3ccccc3OC)[nH]n2c1=O | 6 | 28* | -6 | -6 | 0 | 138* | 124*
COc1cccc2cc(-c3n[nH]c(=S)n3C)oc12 | -11 | 42* | 13 | 1 | -1 | 1 | -4
Fc1ccc(C2CC(c3ccco3)=NN2c2ccccc2)cc1 (stereo unspecified) | 6 | 60* | -14 | 8 | -3 | + | +
Cc1ccc(C2Oc3ccccc3C3=C2C(c2cccs2)n2ncnc2N3)cc1 (stereo unspecified) | 5 | 3 | 10 | 6 | 78 | · | ·
Cc1nc(-c2cccc(NC(=O)c3cccs3)c2)cs1 | · | -11 | 27 | 13 | -2 | · | ·
CCOC(=O)c1sc2nc(CC(=O)OC)nc(N3CCN(c4ccccn4)CC3)c2c1C | 10 | 2 | 10 | 17 | 86 | · | ·
CCc1ccccc1NC(=O)c1cnc2scc(C)n2c1=O | 4 | -1 | 29 | 1 | 8 | · | ·
